Hits are enriched below; roughly 4.7% of the tested compounds scored in any of these assays.
D1 potentiator: potentiators of human D1 dopamine receptor; AID 504651; potentiation, % at 10 µM; HEK293 TREx D1 cells, calcium flux, dopamine EC20 potentiation; 0.036% of 360,000 active; in the data active = potentiation above about 30%; also: 0% is about no effect
Target sequence (P21728 whole entry, looked up): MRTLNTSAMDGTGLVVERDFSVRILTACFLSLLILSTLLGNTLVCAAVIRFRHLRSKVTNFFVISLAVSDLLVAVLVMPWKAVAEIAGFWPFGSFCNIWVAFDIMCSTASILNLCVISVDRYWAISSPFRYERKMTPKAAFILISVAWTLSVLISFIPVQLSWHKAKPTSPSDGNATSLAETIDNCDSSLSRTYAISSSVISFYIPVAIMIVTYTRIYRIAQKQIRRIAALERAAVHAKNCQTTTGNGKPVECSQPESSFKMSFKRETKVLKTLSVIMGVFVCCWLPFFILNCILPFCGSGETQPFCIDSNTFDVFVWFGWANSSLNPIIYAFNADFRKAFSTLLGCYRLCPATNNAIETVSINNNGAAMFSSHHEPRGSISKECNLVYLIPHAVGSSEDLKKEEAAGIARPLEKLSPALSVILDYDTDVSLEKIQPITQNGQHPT
D1 ag: human D1 receptor agonism | P21728 | HEK293 T-REx D1 cells, calcium flux, agonist mode | activation, % at 2 µM | 1% of 360,000 active | AID 504660; also: 0% is about no effect
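Inducible HEK293 T-REx D1 cells, force-coupled to calcium signalling, were plated at 4000 cells/well with tetracycline and held overnight at 30 C. After no-wash calcium dye loading, compound-evoked calcium rise over 180 s flagged agonists.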
TRHR enhancer: allosteric enhancers of human TRH receptor | P34981 | TRHR cells, fluo-8 calcium fluorescence, EC20 TRH enhancement | enhancement, % at 2 µM | 0.66% of 360,000 active; in the data active = enhancement above about 30%; also: 0% is about no effect
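Enhancer read-out: after compound pinning and an initial kinetic agonist-mode read, an EC20 of TRH (10 nM final) was injected and fluo-8 calcium signal (Ex 480/Em 530) followed at 1 s/cycle for 100 cycles in TRHR-expressing cells.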
D1 antag: antagonists of human D1 dopamine receptor | P21728 | HEK293 TREx D1 cells, calcium flux, dopamine EC80; stronger effect = lower value | activity change, negative = inhibition, % at 10 µM | 3.2% of 360,000 active | AID 504652; in the data active = activity change below about -30%; also: % is scaled to controls: 0 for no effect and ±100 for the full control effect
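Compound effects on dopamine-evoked calcium signalling were measured in tetracycline-induced HEK293 Trex D1 cells. Dopamine at EC80 followed a 180 s compound pre-read, and fluorescence was tracked kinetically for 180 s more.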
TRHR ag: TRH receptor (human) agonism | P34981 | activation, % at 2 µM | TRHR cells, calcium flux fluo-8, FDSS agonist mode | 0.18% of 360,000 active; also: 0% is about no effect
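Steps: seed TRHR cells overnight; add fluo-8 no-wash Ca dye, RT 30 min–1.5 h; record 10 s baseline; pin-transfer compounds; monitor fluorescence 1 cycle/s for the agonist window. Calcium increases flag candidate agonists.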
* = called active by the depositor; nt = no result given; ! = not active in a repeat. Rule as the data show it, unless noted: active = activation above about 30%; inactive = the rest.

SMILES | D1 potentiator | D1 ag | TRHR enhancer | D1 antag | TRHR ag
Cc1ccc(-n2nc3c(N4CCCC(C(=O)NCc5ccccc5C)C4)nnc(C)c3c2C)cc1 (stereo not given) | 53* | 44* | 2 | 17 | 0
CC1CCc2c(sc(NC(=O)CN3CCN(C(=O)c4ccco4)CC3)c2C#N)C1 (stereo not given) | -4 | 6 | -1 | -31* | 0
COC(=O)c1cccc(NC2CC(=O)N(c3ccc(OC)c(OC)c3)C2=O)c1 (stereo not given) | 9 | 1 | 3 | -33* | 0
N#Cc1ccc(-c2ccc(OCC(=O)NCCc3ccccc3)cc2)cc1 | -7 | 36* | 0 | -48* | -2
CSc1ccc(/C=C/C(=O)c2ccc(NC(C)=O)cc2)cc1 | -4 | 7 | 6 | -6 | 1
COc1cccc(CNC(=O)c2ccc(CN3CC(=O)N4CCCCC4C3=O)cc2)c1 (stereo not given) | -2 | 0 | 14 | -1 | -1
CC1C(=O)N2CCCc3cc(S(=O)(=O)Nc4ccccc4F)cc1c32 (stereo not given) | -1 | 5 | 5 | 6 | 0
COc1ccc(C(=O)NCC(c2ccc(N(C)C)cc2)N2CCCC2)c(OC)c1 (stereo not given) | 2 | -1 | 6 | -8 | -1
Nc1c(C(=O)c2ccc(F)cc2)sc(Nc2ccccc2F)c1S(=O)(=O)c1ccc(Br)cc1 | -3 | 83* | -14 | -26 | 4
Cc1cccc2nc(Cn3c(=O)n(-c4ccc(Cl)cc4)c(=O)c4c5c(sc43)CCC5)cc(=O)n12 | 1 | 1 | 4 | -5 | 2
COc1ccc(-c2csc(NC(=O)c3ccccc3NS(=O)(=O)c3ccc(C)cc3)n2)cc1 | -9 | 9 | -7 | -40* | 0
COc1ccc(S(=O)Cc2ccc(C(=O)N3CCN(c4cccc(C)c4C)CC3)o2)cc1 (stereo not given) | 1 | 11 | -7 | -42*! | 0
CSc1ccc(NC(=O)NCCCN2CCC(Cc3ccccc3)CC2)cc1 | 7 | 196* | 16 | -13 | 0
O=S(=O)(Nc1cccc(CCc2ccccn2)c1)c1ccc2ccccc2c1 | -6 | 32* | 3 | 4 | 0
O=C1CCCC2=C1C1O[C@](CCCCN3C(=O)c4ccccc4C3=O)(Cc3ccccc31)O2 | 0 | 0 | -13 | 16 | 0
COc1ccc(S(=O)(=O)N2CCN(c3ccccc3OC)CC2)cc1C(=O)N1CCCCC1 | -7 | 2 | 10 | -5 | 0
Cc1ccccc1OCC(=O)Nc1ccc2c(c1)Cc1ccccc1-2 | -2 | 6 | 5 | -24 | -1
CCN(CC)c1ccc2cc(C(=O)NCc3ccc(F)cc3)c(=N)oc2c1 | -11 | 170* | -2 | -29 | 34*
O=C(c1ccc(Cl)cc1)N1CCCC(C(=O)N2CCCCC2)C1 (stereo not given) | -4 | 2 | -4 | 16 | 0
O=C(NCCc1ccccc1Cl)C1CCC(=O)N(C2CCCCCC2)C1 (stereo not given) | 1 | 0 | 4 | 15 | 0
Cc1cccc(NC(=O)N2CCC(CN3CCCCCC3)CC2)c1C | -1 | -2 | 7 | 6 | 0
CC(C)Oc1ccc(CNC(=O)C2CCCCN2S(=O)(=O)c2ccc(F)cc2)cc1 (stereo not given) | -6 | 4 | 13 | -40* | 0
Cc1nn(-c2ccc(N3CCCCC3)nn2)c(C)c1CCC(=O)NCc1ccc(OC(C)C)cc1 | 2 | 2 | 7 | -8 | 0
COc1cccc2c(C)cc3nnc(SCC(=O)Nc4ccc(C)cc4)n3c12 | -1 | 2 | -1 | 0 | 0
Cc1cc(C)n(CC(=O)NNC(=O)CCCOc2ccc(Cl)c(C)c2)n1 | 0 | 7 | 0 | 12 | 0
SMILES | D1 potentiator | D1 ag | TRHR enhancer | D1 antag | TRHR ag
Cc1ccc(NC(=O)c2cc([N+](=O)[O-])ccc2NCc2cccnc2)cc1 | -12 | 0 | 1 | -36* | 1
c1ccc(COc2ccc(OCCN3CCCC3)cc2)cc1 | -7 | 48* | -2 | 1 | 2
Cc1ccc(S(=O)(=O)N2CCOCC2)cc1NC(=O)COC(=O)c1cccnc1Cl | -6 | 4 | 0 | -64* | 0
CN1CCN(C(=O)Nc2cccc(Cl)c2)c2cccnc21 | -3 | 47* | 4 | -23 | -2
CCc1ccc(OCC(=O)Nc2ccncc2)c(Br)c1 | -13 | 9 | -1 | -30 | 0
CCCCCCCNC(=O)COc1ccc2c(c1)C(=O)CC(C)(C)O2 | -3 | 0 | 6 | 14 | 0
COC(=O)Cc1c(C)c2ccc3c(c2oc1=O)CN(Cc1ccccc1Cl)CO3 | 1 | 7 | 9 | 1 | -1
CN(C)CCC(=O)NCC1OCCc2ccccc21 (stereo not given) | -5 | 1 | -8 | -34* | -1
O=C(COC(=O)CN1C(=O)c2ccccc2C1=O)Nc1ncc(Cl)cc1Cl | -4 | 0 | 14 | -7 | 0
CN(C(=O)CSc1nc2ccc(NC(=O)c3ccc(F)cc3)cc2s1)c1ccccc1 | -2 | 1 | 0 | 7 | -1
Cc1ccc(C)c(S(=O)(=O)NCC(c2ccco2)S(=O)(=O)c2ccc(F)cc2)c1 (stereo not given) | -3 | 22 | 3 | nt | 0
Oc1ccc(C[C@@H]2CNCCN2CCC23CC4CC(CC(C4)C2)C3)cc1 | 2 | 95* | 9 | 34 | 0
Cc1cccc(Cn2c(=O)n(Cc3ccco3)c(=O)c3ccccc32)c1 | 1 | 2 | -6 | -15 | 0
Cn1c(NCCCCO)nc2c1c(=O)n(Cc1ccc(Cl)cc1)c(=O)n2C | 2 | -2 | 11 | -33* | -1
O=C1Nc2ccc(Cl)cc2C12Nc1ccccc1-c1nnc(SCc3ccccc3F)nc1O2 (stereo not given) | -11 | 3 | 4 | -45* | -1
CN(c1ccccc1)S(=O)(=O)c1cccc(NC(=O)CCNC(=O)c2ccccc2)c1 | -10 | 0 | -2 | -43* | 2
COc1ccc(-c2cn3cccc(C)c3n2)cc1F | 9 | 4 | -3 | -38* | 1
Cc1cc(C(=O)N2CCN(c3ccc([N+](=O)[O-])cc3)CC2)n[nH]1 | -11 | 16 | 0 | -32* | -1
Cc1ccc(C(=O)Nc2ccccc2Sc2ccccc2)cc1 | -6 | 4 | 0 | -8 | 0
O=C(Cn1ncc2c3ccccc3n(Cc3cccc(Cl)c3)c2c1=O)Nc1ccc(F)cc1F | -2 | 7 | 2 | -13 | 1
Cc1ccc(NCc2cccn2-c2nnc(N3CCC(C(=O)NCc4ccccc4C)CC3)s2)cc1 | -1 | 0 | 3 | -13 | 0
COCCn1c(Cc2ccccc2)nnc1SC(C)C(=O)NC1CC1 (stereo not given) | -2 | 1 | -3 | -43* | 0
CCOc1ccc(CNS(=O)(=O)c2cc3c(cc2C)NC(=O)CO3)cc1OC | -1 | 1 | 1 | 2 | 0
CCOc1ccccc1NC(=O)CSC1=Nc2ccccc2C2=NC(CC(=O)NCc3ccc4c(c3)OCO4)C(=O)N12 (stereo not given) | 1 | 8 | -3 | 5 | 1
COc1ccc(CCC(=O)N2CCCc3ccccc32)cc1 | -2 | -2 | 12 | -37* | 0
C[C@@H]1CCC(=O)N(C[C@@H](C)CSc2ccc(Br)cc2)CC1 | -1 | -1 | -2 | -51* | 0
COc1ccc(N2C(=O)CSC23C(=O)N(CC(=O)NC2CCCCC2)c2ccccc23)cc1 (stereo not given) | -1 | 1 | -9 | 8 | 0

Source: PubChem (National Center for Advancing Translational Sciences (NCATS))
